Assay outcomes as filed in PubChem.
Compounds with a hit are over-represented: about 13% of the library has one in this group of screens.
Pf growth 96h: P. falciparum growth inhibition at 96 hour, primary screen for plastid delayed-death inhibitors; AID 504834; 6.9% of 320,000 active; Potency, µM (top dose mostly 28.7 µM), actives largely listed as inhibitors; P. falciparum luciferase reporter growth, 96 h
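Erythrocytes infected with luciferase-expressing P. falciparum were dispensed at 2% hematocrit and 0.05% parasitemia (final), then incubated with compounds 96 hours at 37 C in 5% CO2. Luminescence after detection reagent addition reported growth.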
HCMV antiviral: inhibitors of human cytomegalovirus | HFF cells, HCMV-luciferase reporter, 72 h; hits give low values | activity change, negative = inhibition, % at 57.5 µM | 4.5% of 410,000 active | AID 1259415; in the data active = activity change below about -60%; inconclusive = no clear call, values can overlap the other calls; inactive = above about -39%
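Compounds were evaluated in HFFs infected with an HCMV luciferase reporter virus (MOI 1 PFU/cell). Luciferase in lysates collected 72 h post infection served as the replication measure.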
HCV inhibitor: blocks hepatitis C virus. 3.4% of 340,000 active. Huh7.5.1 HCVcc-Cre infection, luciferase reporter, 44 h. Potency, µM (top dose mostly 41.8 µM), hits mostly inhibitors
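HCVcc-Cre virus at an moi near 0.5 was added right after compound to cells cultured 4 h from seeding (1,000 cells/well). Luciferase activity was determined 44 h later, 15 min after substrate addition at RT.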
Pf growth 48h: inhibits P. falciparum growth in the first generation, 48 h. P. falciparum luciferase growth in erythrocytes, 48 h. Potency, µM (top dose mostly 28.7 µM), hits mostly inhibitors. 5.9% of 310,000 active. AID 504832
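Erythrocytes infected with P. falciparum carrying an integrated firefly luciferase reporter (2% hematocrit, 0.1% parasitemia final) were exposed to compounds in RPMI 1640 with 0.5% Albumax at 37 C, 5% CO2. Growth inhibition was scored as reduced luminescence.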
Each line names hits and unclear results; the compound was inactive in the other large screens; ! = a repeat was not active. Unless noted, calls follow the shape of the dose curve; as a rule, active = well fitted inhibition curve with a large enough effect; inconclusive = small, poorly fitted or top-dose-only effect, or another doubt; inactive = no such curve, though single readings can be large or run the other way.

O=C(Nc1nc2ccccc2[nH]1)c1cccc([N+](=O)[O-])c1	none
Cc1nc2cc(NC(=O)c3ccc([N+](=O)[O-])s3)ccc2s1	Pf growth 96h inconclusive, HCMV antiviral -94, HCV inhibitor inconclusive, Pf growth 48h inconclusive
COc1cc(NC(=O)CC(C)S(=O)(=O)c2cc3c4c(c2)CCN4C(=O)CC3)cc(OC)c1 (stereo not drawn)	none (no result: Pf growth 96h, HCV inhibitor, Pf growth 48h)
CCOC(=O)c1cc(NC(=O)c2cccs2)ccc1N1CCOCC1	HCV inhibitor inconclusive
Cc1cccc(N2CCN(C(=O)c3cc4ccc5cccnc5c4[nH]3)CC2C)c1 (stereo not drawn)	HCMV antiviral -107.8 (no result: Pf growth 96h, HCV inhibitor, Pf growth 48h)
COC(=O)C1=C(C)NC(=O)/C1=C\c1cc(C)n(-c2c(C)cccc2C)c1C	Pf growth 96h 2.6µM, HCMV antiviral -62, HCV inhibitor inconclusive (no result: Pf growth 48h)
C[C@@H]1O[C@@H](Oc2c(-c3ccc(O)c(O)c3)oc3cc(O)cc(O)c3c2=O)[C@H](O)[C@H](O)[C@H]1O	none (no result: Pf growth 96h, Pf growth 48h)
C#Cc1ccc(CN2CCCC(C(=O)Nc3ccccc3Oc3cccnc3)C2)cc1 (stereo not drawn)	Pf growth 48h 10µM
Cc1nc(C)c(-c2csc(Nc3cccc(O)c3)n2)s1	Pf growth 96h inconclusive, HCV inhibitor 25µM
CCCOc1ccc(Br)cc1CSC(=N)N	Pf growth 96h inconclusive, HCMV antiviral -95, HCV inhibitor inconclusive, Pf growth 48h inconclusive
COc1ccc(CN2CCN(c3ncnc4sc5c(c34)CCCC5)CC2)cc1F	HCMV antiviral -69.8 (no result: Pf growth 96h, HCV inhibitor, Pf growth 48h)
CCc1cccc2c(C#N)cn(CC(=O)NCCOC)c12	Pf growth 48h 10µM
COC(=O)c1cc(OC)c(OC)cc1NC(=O)c1csc(C)c1	Pf growth 96h inconclusive, HCMV antiviral -67, Pf growth 48h 10µM
COc1cccc(-c2nn(-c3ccccc3)cc2CO)c1	none (no result: Pf growth 96h)
Cc1ccccc1NC(=O)CCCn1nc(C)c2c(C)n(-c3ccccc3)nc2c1=O	Pf growth 96h inconclusive
COC(=O)c1ccc(C23CC4(C2)[C@H](CN(Cc2ccc(C(F)(F)F)cc2)[C@@H]4c2ccccc2)C3c2ccc(Cl)nc2)cc1 (stereo partly drawn)	Pf growth 96h 11.7µM, HCV inhibitor inconclusive, Pf growth 48h 5.22µM
O=C(OCc1nnn(Cc2ccccc2)c1-c1c(COC(=O)c2ccccc2)nnn1Cc1ccccc1)c1ccccc1	Pf growth 96h 1.9µM, HCV inhibitor inconclusive, Pf growth 48h 3.3µM (no result: HCMV antiviral)
CN(C)S(=O)(=O)c1ccc(NCC2COc3ccccc3O2)c([N+](=O)[O-])c1 (stereo not drawn)	Pf growth 96h 13µM
CCN(CC)C(=S)NC(=O)Cc1ccccc1	Pf growth 96h inconclusive
CCO[C@H]1OC(C(=O)N2CCN(Cc3ccccc3)CC2)=C[C@@H](C)[C@@H]1CCCO	none
CCOC(=O)C1(Cc2cccc(F)c2)CCN(Cc2cn(CC)nc2C)CC1	Pf growth 96h inconclusive, HCV inhibitor inconclusive
Cc1c(Cl)cccc1NC(=O)C(CCS(C)(=O)=O)N1Cc2ccccc2C1=O (stereo not drawn)	none (no result: Pf growth 96h, HCV inhibitor, Pf growth 48h)
COCCOC(=O)c1c(C)oc2ccc(OC(=O)c3c(OC)cccc3OC)cc12	HCV inhibitor 7.94µM, Pf growth 48h inconclusive
COc1ccc(C(=O)N2CCc3cc(OC)c(OC)cc3C2)cc1OC	Pf growth 96h inconclusive
C=CCN(CC=C)C(=S)NC(=O)Cc1cccc2ccccc12	Pf growth 96h 4.1µM, Pf growth 48h inconclusive
CC(C)(C)c1ccc(C(=O)NCC(=O)OCc2cc(=O)n3nc(C4CC4)sc3n2)cc1	none (no result: Pf growth 96h, HCV inhibitor, Pf growth 48h)
CCS(=O)(=O)Nc1cccc(C2=NN(S(=O)(=O)CC)C(c3cccs3)C2)c1 (stereo not drawn)	Pf growth 96h 13.1µM, Pf growth 48h inconclusive
C[C@H](NC(=O)c1[nH]cnc1C(=O)Nc1ccc(CNC(=O)OC(C)(C)C)cc1)C(=O)OCc1ccccc1	HCV inhibitor inconclusive, Pf growth 48h 9.3µM
COC(=O)CCC(=O)OC1(C)C(=O)C=C2C=C(C3CC3)N(CC3CC3)C=C2C1=O (stereo not drawn)	Pf growth 96h 4.1µM, Pf growth 48h 10µM
COC(=O)C1CCN(c2nc3ccccc3nc2C(C#N)C(=O)OCC(C)C)CC1 (stereo not drawn)	Pf growth 96h inconclusive, Pf growth 48h inconclusive
O=C(Nc1nc2cc3c(cc2s1)OCCO3)c1cccc(N2C(=O)CCC2=O)c1	none
Cc1ccc(S(=O)(=O)C(CNC(=O)C(=O)NCCc2ccc(Cl)cc2)c2cccs2)cc1 (stereo not drawn)	none (no result: Pf growth 96h, HCV inhibitor, Pf growth 48h)
Cc1ccc(C(=O)Cc2nc3ccccc3[nH]2)cc1	Pf growth 96h inconclusive, Pf growth 48h 0.37µM
CCn1c(=N)c(C(=O)NCC2CCCO2)cc2c(=O)n3cc(C)ccc3nc21 (stereo not drawn)	none (no result: Pf growth 96h, HCV inhibitor, Pf growth 48h)
Cc1[nH]n(-c2ccccc2)c(=O)c1N=Nc1nccs1	Pf growth 96h inconclusive, HCMV antiviral -96.0, HCV inhibitor inconclusive (no result: Pf growth 48h)
CCC(Sc1nc2nccnc2c(=O)n1Cc1ccc(C)cc1)C(=O)NC1CCCCC1 (stereo not drawn)	none (no result: Pf growth 96h, HCV inhibitor, Pf growth 48h)
Cc1ccc(-c2nn3c(=O)cc(CN4CCN(C(=O)Nc5cc(Cl)ccc5C)CC4)nc3s2)cc1	none (no result: Pf growth 96h, HCV inhibitor, Pf growth 48h)
CCC(C(=O)NCc1ccco1)n1nc(C)c2c(C)n(-c3ccccc3)nc2c1=O (stereo not drawn)	Pf growth 96h 15µM
CCOC(=O)N1CCC2(CC1)OC(=O)C(C)=C2C(=O)NCc1cccc(OC)c1	none (no result: Pf growth 96h, HCV inhibitor, Pf growth 48h)
